This excerpt belongs to a sample that is enriched for hits.
LmPK inhibitor – qHTS Assay for Inhibitors of Leishmania Mexicana Pyruvate Kinase (LmPK). 0.37% of 290,000 active. purified LmPK, Kinase-Glo ATP luminescence, 1 h. Q27686. Potency, µM (series often up to 57.5 µM), without a hit: at the top dose activity change, negative = inhibition, most hits filed as inhibitors; also: potency is read from the fitted curve at half-maximal effect; % is scaled to controls: 0 for no effect and ±100 for the full control effect
Target sequence (Q27686 whole entry, looked up): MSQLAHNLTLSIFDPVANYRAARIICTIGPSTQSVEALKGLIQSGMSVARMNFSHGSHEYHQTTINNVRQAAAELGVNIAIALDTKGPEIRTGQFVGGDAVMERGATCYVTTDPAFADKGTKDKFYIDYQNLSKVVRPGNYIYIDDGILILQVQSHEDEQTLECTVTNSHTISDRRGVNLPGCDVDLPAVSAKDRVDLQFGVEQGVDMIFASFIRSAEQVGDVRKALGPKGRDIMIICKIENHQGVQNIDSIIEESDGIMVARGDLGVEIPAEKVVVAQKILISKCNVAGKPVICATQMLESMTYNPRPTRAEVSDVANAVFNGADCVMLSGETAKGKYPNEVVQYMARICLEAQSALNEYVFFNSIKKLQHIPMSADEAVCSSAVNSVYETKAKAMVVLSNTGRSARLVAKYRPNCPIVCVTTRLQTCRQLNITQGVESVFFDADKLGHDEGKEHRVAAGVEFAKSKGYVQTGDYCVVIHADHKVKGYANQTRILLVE
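ATP generated from ADP (0.1 mM) and PEP (0.5 mM) by 0.1 nM LmPK over 1 h at room temperature (pH 7.2 imidazole buffer) was detected by coupled luciferase luminescence. Values were normalized to uninhibited and no-enzyme wells.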
Giardia FBPA inh – qHTS Assay for Inhibitors of Fructose-1,6-bisphosphate Aldolase from Giardia Lamblia. purified Giardia FBPA. Potency, µM (titrated, usually from 59.6 µM), inactives show top-dose activity, negative = inhibition, most hits filed as inhibitors. 0.71% of 290,000 active. AID 2451, 2010; also: potency is read from the fitted curve at half-maximal effect; % is scaled to controls: 0 for no effect and ±100 for the full control effect; nearly all actives have a fitted effect of over 55% in size
Target sequence (A8B2U2 whole entry, looked up): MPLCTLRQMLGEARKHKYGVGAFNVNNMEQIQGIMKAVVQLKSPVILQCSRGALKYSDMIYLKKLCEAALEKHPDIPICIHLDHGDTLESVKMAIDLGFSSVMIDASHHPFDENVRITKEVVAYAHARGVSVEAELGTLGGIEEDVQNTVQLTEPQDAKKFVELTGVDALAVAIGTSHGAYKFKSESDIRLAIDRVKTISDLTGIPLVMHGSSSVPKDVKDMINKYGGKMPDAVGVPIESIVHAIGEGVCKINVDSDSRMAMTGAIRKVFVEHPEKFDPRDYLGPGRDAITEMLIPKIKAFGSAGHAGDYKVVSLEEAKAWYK
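Giardia FBPA (40 nM reagent) was preincubated 10 min at RT with compound (up to 57.5 uM final), then substrate plus GAPDH/TPI/NAD/arsenate coupling system with diaphorase/resazurin was added; resorufin fluorescence (525/598 nm) was read after 20 min.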
Shiga inhibitor – A qHTS for Small Molecule Inhibitors of Shiga Toxin | inhibition, % at 38.7 µM | Vero cells, Shiga toxin protein synthesis inhibition reporter | 9.2% of 290,000 active; in the data active = inhibition mostly above about 28%, no sharp cut-off; inactive = mostly below about 43%; also: 0% is about no effect
Cycloheximide cs – Cycloheximide Counterscreen for Small Molecule Inhibitors of Shiga Toxin; max response, %; 12% of 300,000 active; cell reporter, cycloheximide protein synthesis inhibition counterscreen; in the data active = max response mostly above about 13%, no sharp cut-off; inactive = mostly below about 14%; also: read at 38.3 µM for the half of the compounds with a filed dose; 0% is about no effect
Sm TGR inh – qHTS Assay for the Inhibitors of Schistosoma Mansoni Peroxiredoxins. Potency, µM (highest dose often 114 µM), without a hit: top-dose activity change, negative = inhibition, actives largely listed as inhibitors. AID 485364, 2010. Schistosoma mansoni thioredoxin glutathione reductase (TGR), Q962Y6. 3% of 360,000 active. purified TGR, DTNB reduction, TNB absorbance 405 nm; also: potency is read from the fitted curve at half-maximal effect; % is scaled to controls: 0 for no effect and ±100 for the full control effect; nearly all actives have a fitted effect of over 60% in size
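First, TGR (20 nM dispensed) and NADPH were mixed with compound. Second, a 15 min room-temperature incubation followed. Third, further NADPH and then DTNB were added to start the reaction. Finally, TNB absorbance was monitored kinetically.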
TbPYK inhibitor – qHTS of Trypanosoma Brucei Inhibitors | pyruvate kinase (Trypanosoma brucei), Q57TT1 | TbPYK enzyme, Kinase-Glo Plus ATP luminescence, 45 min | Potency, µM (series often up to 76.8 µM), inactives show at the top dose activity, negative = inhibition, usual class: inhibitors | 0.12% of 410,000 active; also: potency is read from the fitted curve at half-maximal effect; % is scaled to controls: 0 for no effect and ±100 for the full control effect; nearly all actives have a fitted effect of over 50% in size
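Luminescent Kinase-Glo Plus end-point after 45 min room-temperature reaction of T. brucei pyruvate kinase started with 130 uM ADP (final). Buffer TEA 50 mM pH 7.2 with KCl, MgCl2, BSA, Tween-20; titration-based qHTS with fitted concentration-effect curves.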
* hit, by the source's call; ? = inconclusive; nt = no result given; ! = not active in a repeat; [ ] = dose if it differs, or a comment. Unless noted, calls follow the shape of the dose curve; as a rule, active = well fitted curve in the direction sought with a large enough effect; inconclusive = small, poorly fitted or top-dose-only effect, or another doubt; inactive = no such curve, though single readings can be large; an effect the other way counts as inactive or inconclusive.

SMILES | LmPK inhibitor | Giardia FBPA inh | Shiga inhibitor | Cycloheximide cs | Sm TGR inh | TbPYK inhibitor
O=C(O)C1=C[C@@H](C2CC2)C[C@@H](OCc2ccc(CO)cc2)O1 | 4.6% | 14.3% | 6.1 | 1.5 | -18.4% | -1.8%
CCOc1ccc(C(=O)Nc2ccccc2C(=O)O)cc1 | -3.6% | ? | 28.5 | 13.2 | nt | 0.7%
COc1ccc2c(c1)c1c(c(=O)n(Cc3ccccc3)c(=O)n1CC(=O)Nc1ccc(C)cc1C)n2C | nt | nt | nt | nt | 1.8% | -1.6%
COc1ccccc1CNC(=O)c1cc(Sc2cccc(Cl)c2)nc2ccccc12 | nt | nt | nt | nt | 3.8% | -3.5%
CCCn1nc(C(=O)OCC(=O)Nc2cccc(OC)c2)c2ccccc2c1=O | 4.4% | 3.5% | -5.2 | 1.2 | 0.7% | 0.0%
CN(C)c1ccnc(-c2ccccc2C(F)(F)F)n1 | nt | -18.0% | nt | nt | nt | nt
O=c1[nH]c(=S)[nH]c2c1[C@H](CCc1cccc(Cl)c1)O[C@H](C1CC1)C2 | nt | nt | nt | nt | nt | -13.3%
O=C1CSC(=S)N1/N=C/c1ccc(O)c(O)c1O | -21.4% | 7.92µM* | 14.9 | 2.4 | ? | ?
CC(=O)Nc1ccc2nc(NC(=O)CCc3ccccc3)sc2c1 | -0.2% | -1.0% | 56.4* | 26.7* | 6.8% | 1.4%
COCCn1c(C)cc(C(=O)COc2cccnc2[N+](=O)[O-])c1C | -0.1% | ? | 53.3* | 31.9* | ? | 1.2%
CCOC(=O)CC(NC(=O)CCc1c(C)nc2cc(-c3ccccc3)nn2c1C)c1ccc(C)cc1 (stereo not given) | nt | nt | nt | nt | 0.5% | -12.2%
CC(=O)Nc1nnc(SCC(=O)c2ccc(F)cc2)s1 | -8.2% | 0.8% | 71.3 | 11.9 | 1.2%[57.1 µM] | 3.1%
CCC(C(=O)O)n1ccc2cc(S(=O)(=O)N3CCCCC3)ccc21 (stereo not given) | nt | nt | nt | nt | -8.9% | -0.7%
O=C(COc1ccc(Cl)cc1)Nc1ccc2[nH]ncc2c1 | -5.8% | 1.8% | -3.3 | -2.5 | 0.6% | 1.1%
Cc1ccccc1-n1c(SCC(=O)NC2CC2)nc2ccccc2c1=O | nt | nt | nt | nt | nt | 0.7%
CC(=O)Nc1ccc(S(=O)(=O)N2CCN(C(=O)c3ccco3)CC2)cc1 | -1.7% | 4.5% | -4.6 | 21.2* | -18.3% | -9.8%
CC(C)(C)NC(=O)COC(=O)c1ccccc1Nc1ccc(SC(F)F)cc1 | -8.9% | 2.0% | 67.0* | 55.2* | -7.8% | 7.2%
O=C(O)C1CC=CCC1C(=O)Nc1ccc2c(c1)CCC2 (stereo not given) | -0.9% | nt | 22.8 | -2.3 | 2.4% | -4.5%
CCc1ccc(Nc2n[n+](-c3ccccc3)c(-c3c(Cl)cccc3Cl)s2)cc1 | 2.9% | ? | -1.3 | 0.2 | -1.0% | -1.7%
COc1cc(-c2noc(C)c2C#Cc2ccccn2)cc(OC)c1OC | 6.5% | -4.8% | -2.2 | -0.9 | 35.5µM* | -4.3%
Cn1c(NCc2ccc(Cl)cc2)nc2ccccc21 | -12.8% | -1.8% | 55.6* | 38.4* | -3.5% | -5.9%
CC(C)CCC(=O)OC1CCC2C3CCC4=CC(=O)CC[C@]4(C)C3CC[C@]12C (stereo not given in full) | nt | nt | nt | nt | nt | 3.9%
O=C(/C=C/c1cccs1)N1CCCCC1 | ? | 2.6% | 61.0* | 39.3* | nt | -7.2%
Nc1ccc(S(=O)(=O)C(F)(F)F)cc1N | 2.8% | -8.6% | -4.9 | 8.9 | -7.7% | 2.6%
Cc1ccc(N/N=C(\Cc2nc3ccccc3[nH]2)c2ccccc2)cc1 | 3.0% | 1.3% | 48.1* | 34.6* | 39.8µM* | -7.3%
SMILES | LmPK inhibitor | Giardia FBPA inh | Shiga inhibitor | Cycloheximide cs | Sm TGR inh | TbPYK inhibitor
COc1cccc(-c2noc(C3CCCN(S(=O)(=O)c4cccc(Cl)c4C)C3)n2)c1 (stereo not given) | 2.5% | -1.6% | -21.8 | -2.7 | -23.3% | -2.8%
CCCC12CN3CCN(CC(C3)/C1=N\NC(=O)c1ccc(F)cc1)C2 | -3.9% | -1.0% | -12.0 | 5.3 | 3.2% | 1.2%
COc1cccc(OCCN2CCN(c3ncnc4c3cnn4-c3ccccc3)CC2)c1 | 4.2% | -0.1% | 31.3 | 17.9* | 17.8% | -2.4%
CC(=O)C[C@H](O)CC(=O)[C@@H]1OC(=O)CCCCC/C=C/Cc2ccccc21 | nt | nt | nt | nt | nt | -2.0%
Oc1cc2c(cc1CN1CCc3ccccc3C1)OCO2 | 1.6% | nt | -8.1 | 2.0 | 2.51µM* | -8.4%
COc1ccc(/C=C/C(=O)OCn2c(SC)nnc(C)c2=O)cc1OC | -0.8% | 6.1% | -10.5 | 12.0 | 28.2µM* | -5.3%
O=C(CCOc1ccccc1)N1CCN(c2ccc(O)cc2)CC1 | -14.8% | -12.5% | 62.9* | 46.7* | ? | 2.4%
O=C(CCCn1c(=O)[nH]c2ccccc2c1=O)NC1CCCCCC1 | -1.6% | -1.0% | 13.2 | 12.8 | 1.2% | 2.4%
Cc1nnc(SCc2ccc(F)cc2)s1 | -6.9% | 0.4% | 55.2* | 28.1* | -0.2% | -4.3%
O=C(Cn1ncc(Cl)c(Cl)c1=O)Nc1ccc2c(c1)OCO2 | nt | nt | nt | nt | 44.7µM* | 3.6%
COc1ccc(NC(=O)CN2CCN(S(=O)(=O)c3ccc(Cl)cc3)CC2)cc1Cl | 8.2% | -2.5% | -23.6 | -2.2 | 4.5% | -1.5%
O=C(O)c1cc(O)c2c(c1)[C@H]([C@H]1c3cc(C(=O)O)cc(O)c3C(=O)c3c(O[C@@H]4OC(CO)C(O)C(O)C4O)cccc31)c1cccc(O[C@@H]3OC(CO)C(O)C(O)C3O)c1C2=O (stereo not given in full) | nt | 17.7µM* | nt | nt | nt | -9.4%
CC(=O)N1CCN(c2ccc(Nc3ncnc4c3oc3ccccc34)cc2)CC1 | -13.3% | -16.8% | 128.4 | 42.8* | 0.0% | -11.2%
Cc1cc(C)c(-c2cc([C@H](C)O/N=C\[C@@H](C)[C@H](OCc3ccccc3)C(C)C)on2)c(C)c1 | nt | 1.1%[12.9 µM] | nt | nt | nt | nt
O=C(COn1nnc2ccccc21)N1CCN(Cc2ccccc2)CC1 | 0.3% | -5.6% | 96.1* | 50.0* | -20.8% | -2.3%
NC(=O)COC(=O)c1ccccc1Nc1ccc(SC(F)F)cc1 | -4.8% | 3.3% | 40.2 | 13.8* | -4.1% | 10.3%
Cc1ccc(CN(C)C(=O)c2cc(COc3cccc(C(F)(F)F)c3)on2)o1 | 3.0% | -0.9% | 8.0 | 7.1 | 10µM* | ?
COc1cccc(C2=CC(c3ccc(OC)c(OC)c3OC)n3nnnc3N2)c1 (stereo not given) | -4.6% | ? | 91.6* | 34.7* | ? | -11.4%
COCCNC(=O)C1CC(c2ccc([N+](=O)[O-])cc2)=NO1 (stereo not given) | -0.9% | 4.3% | -3.6 | -3.6 | 15.1% | 2.0%
Cc1c(C(=O)NCCCN2CCOCC2)oc2ccc(S(=O)(=O)N3CCOCC3)cc12 | 3.3% | 7.0% | -19.5 | 1.4 | 4.0% | -4.9%
O=C(Nc1nccs1)C(=O)c1c[nH]c2ccccc12 | 0.4% | 12.8% | 145.8* | 70.7* | -3.9% | 3.2%
Cc1cc(NC(=O)COC(=O)c2ccccc2Cl)no1 | nt | nt | nt | nt | nt | -1.3%
O[C@@H]1CN(Cc2cccs2)[C@@H](c2ccccc2)C[C@H]1n1cc(C2CC2)nn1 | nt | nt | nt | nt | nt | 1.8%

Source: PubChem BioAssay (National Center for Advancing Translational Sciences (NCATS))
